# In PubChem BioAssay AID504333 (National Center for Advancing Translational Sciences (NCATS), 2011):
# Hit rate of the full screen: of about 360,000 compounds, about 16,000 (4.4%) were called active. Not shown: some 9% with an inconclusive outcome. The entries come from a sample that favours actives as a whole. Values without a mark were called inactive. The call rests on the fitted dose curve; in most records, active means well fitted inhibition curve with a large enough effect; inconclusive means small, poorly fitted or top-dose-only effect; inactive means no such curve, though single readings can be large or run the other way.
# Molecular target: Bromodomain adjacent to zinc finger domain protein 2B (Homo sapiens) (UniProt Q9UIF8)
# Test: qHTS Assay for Inhibitors of BAZ2B; further: nearly all actives have a fitted effect of over 60% in size
# Settings: AlphaScreen BAZ2B-H3K14Ac peptide displacement; series mostly up to 114 µM; activity change, negative = inhibition: at the top concentration
# How it was run: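 AlphaScreen displacement: compounds (up to 110uM) incubated 30 min at room temperature with a preformed 50 nM BAZ2B/50 nM biotinylated H3K14Ac peptide complex in PBS pH 7.4 with Tween-20. Donor and acceptor beads at 10 ug/mL final added, 20 min light-protected before reading.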
# On the % scale 0 is the no-effect control and ±100 the full control effect; potency means the concentration at half of the fitted maximal effect.
# Sequence of Bromodomain adjacent to zinc finger domain protein 2B (Homo sapiens) (Q9UIF8 whole entry, looked up, the tested form may be a part): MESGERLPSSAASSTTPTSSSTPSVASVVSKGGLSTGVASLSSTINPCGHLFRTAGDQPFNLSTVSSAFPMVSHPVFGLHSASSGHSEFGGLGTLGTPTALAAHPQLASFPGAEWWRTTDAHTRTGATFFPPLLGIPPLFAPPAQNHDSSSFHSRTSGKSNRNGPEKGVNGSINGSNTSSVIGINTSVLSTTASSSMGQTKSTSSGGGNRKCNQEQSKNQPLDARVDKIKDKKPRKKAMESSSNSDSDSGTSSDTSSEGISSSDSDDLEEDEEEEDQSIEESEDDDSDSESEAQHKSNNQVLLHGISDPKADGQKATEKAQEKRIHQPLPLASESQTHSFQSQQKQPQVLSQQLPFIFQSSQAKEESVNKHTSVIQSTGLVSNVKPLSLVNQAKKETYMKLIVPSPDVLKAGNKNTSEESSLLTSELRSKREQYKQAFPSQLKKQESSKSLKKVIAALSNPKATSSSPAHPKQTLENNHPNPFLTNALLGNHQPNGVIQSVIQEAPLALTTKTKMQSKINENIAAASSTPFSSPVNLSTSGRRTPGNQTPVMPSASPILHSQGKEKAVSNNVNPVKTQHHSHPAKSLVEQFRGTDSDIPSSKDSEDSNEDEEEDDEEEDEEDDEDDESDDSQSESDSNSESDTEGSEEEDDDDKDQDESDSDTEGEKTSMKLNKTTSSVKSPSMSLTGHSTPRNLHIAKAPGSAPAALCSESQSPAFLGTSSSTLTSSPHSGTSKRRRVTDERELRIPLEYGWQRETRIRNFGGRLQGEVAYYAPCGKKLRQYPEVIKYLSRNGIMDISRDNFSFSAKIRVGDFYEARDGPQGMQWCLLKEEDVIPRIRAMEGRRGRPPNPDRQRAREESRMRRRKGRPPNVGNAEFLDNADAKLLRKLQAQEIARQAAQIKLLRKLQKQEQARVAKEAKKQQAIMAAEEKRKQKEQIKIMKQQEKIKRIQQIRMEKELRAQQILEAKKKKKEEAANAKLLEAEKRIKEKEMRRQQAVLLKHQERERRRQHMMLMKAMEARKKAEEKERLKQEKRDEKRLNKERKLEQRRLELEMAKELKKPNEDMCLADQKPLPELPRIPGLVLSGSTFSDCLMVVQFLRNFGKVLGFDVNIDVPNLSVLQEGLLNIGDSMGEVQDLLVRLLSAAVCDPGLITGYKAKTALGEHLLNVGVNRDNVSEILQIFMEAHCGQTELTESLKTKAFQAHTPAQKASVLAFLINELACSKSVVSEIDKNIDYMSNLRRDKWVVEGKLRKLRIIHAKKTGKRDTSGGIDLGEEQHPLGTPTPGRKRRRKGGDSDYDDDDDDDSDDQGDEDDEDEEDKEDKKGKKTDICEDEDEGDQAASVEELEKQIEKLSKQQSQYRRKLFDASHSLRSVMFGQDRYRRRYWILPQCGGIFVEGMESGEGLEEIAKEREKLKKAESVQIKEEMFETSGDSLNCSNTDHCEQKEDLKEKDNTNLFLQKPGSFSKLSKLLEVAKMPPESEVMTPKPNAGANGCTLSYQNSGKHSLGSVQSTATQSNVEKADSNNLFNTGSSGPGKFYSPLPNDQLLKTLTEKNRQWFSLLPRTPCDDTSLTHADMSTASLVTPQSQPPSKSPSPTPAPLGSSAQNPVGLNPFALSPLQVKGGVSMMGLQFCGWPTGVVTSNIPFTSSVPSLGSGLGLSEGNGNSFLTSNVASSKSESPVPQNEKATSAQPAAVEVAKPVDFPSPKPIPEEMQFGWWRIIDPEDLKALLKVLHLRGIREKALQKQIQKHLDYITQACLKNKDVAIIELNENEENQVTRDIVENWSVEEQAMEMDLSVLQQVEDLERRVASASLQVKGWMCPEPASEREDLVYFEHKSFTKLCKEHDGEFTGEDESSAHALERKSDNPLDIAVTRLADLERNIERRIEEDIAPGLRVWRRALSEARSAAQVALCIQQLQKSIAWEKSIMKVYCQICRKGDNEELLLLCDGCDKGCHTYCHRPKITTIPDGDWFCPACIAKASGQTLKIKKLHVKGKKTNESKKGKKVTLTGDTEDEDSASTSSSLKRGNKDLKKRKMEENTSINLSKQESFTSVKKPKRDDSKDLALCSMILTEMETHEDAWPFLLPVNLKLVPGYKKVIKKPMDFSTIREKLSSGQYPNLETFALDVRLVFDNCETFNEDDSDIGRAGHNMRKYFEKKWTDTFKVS
SMILES,"activity change, negative = inhibition",Potency
Oc1ccc(/C=N/N(Cc2ccccc2)c2ccccc2)cc1,–,39.8 µM (active)
COc1ccc(-n2c(=O)[nH]c3cc(C(=O)NCCc4ccc(OC)c(OC)c4)ccc3c2=O)c(OC)c1,4.46%,–
C#CCOCCOCCOCCNc1nc(N2CCN(C(=O)[C@H](CCC(=O)O)n3cc(C(N)CO)nn3)CC2)nc(N2CCN(C(=O)[C@H](CCCCN)n3cc(C(N)[C@H](C)CC)nn3)CC2)n1 (some centres undefined),–,14.1 µM (active)
CC1=Nc2cc(C(=O)NCc3ccc(C)cc3)ccc2Sc2ccc(Cl)cc21,-12.7%,–
COc1ccc(Cl)cc1NC(=O)C(C)Sc1nc2c(c(=O)[nH]1)CCCC2 (centres undefined),-2.65%,–
CNCC(O)CN1CCN(c2ccccc2OC)CC1 (centres undefined),-26%,–
Cc1cccc(C2=N/C(=C/c3cccs3)C(=O)O2)c1,-24.5%,–
Cc1ccc(Nc2ccc3cc(S(=O)(=O)N4CCCCC4)ccc3n2)cc1F,34.4%,–
Cc1nn(C(C)C(=O)NCCc2ccccc2)c(=O)c2c1sc1ccccc12 (centres undefined),-8.46%,–
CCCOc1cccc(C(=O)Nc2cccc(NC(=O)c3ccc(C(C)(C)C)cc3)c2)c1,-1.31%,–
Cc1c(Cl)cccc1NC(=O)C1CCCN(c2ncnc3onc(C)c23)C1 (centres undefined),8.64% [at 57.1 µM],–
COc1ccc(CCNC(=O)c2c3c(nc4ccccc24)C(=O)N(C2CCCCC2)C3)cc1OC,-11.2%,–
COc1ccc(-c2nc3c(c(SCC(=O)Nc4ccc(C(=O)O)cc4)n2)Cc2ccccc2O3)cc1,–,8.91 µM (active)
O=C(COc1ccc(Cl)cc1)Nc1ccccc1OCc1cc(=O)n2ccccc2n1,3.37%,–
CN1C(=O)c2ccccc2Sc2ccc(NC(=O)Cc3ccc(Cl)cc3)cc21,-16.3%,–
CCOc1ccc(C2C(C(=O)Nc3ccc(Cl)cc3)=C(C)Nc3nc(C(F)(F)F)nn32)cc1 (centres undefined),-5.74%,–
CCOc1cc(CNCc2ccccn2)ccc1OCC(=O)NC(C)(C)C,–,50.1 µM (active)
O=C(C1CCN(S(=O)(=O)c2cnc[nH]2)CC1)N1CCN(Cc2ccc3c(c2)OCO3)CC1,-16.5%,–
CC1=CC(C)(C)Nc2ccc(OC(=O)CN3C(=O)C4CCCCC4C3=O)cc21 (centres undefined),–,56.2 µM (active)
C=CCCC(=O)Nc1nc(C)c(-c2csc(Nc3ccc(Cl)cc3)n2)s1,–,44.7 µM (active)
NC(=O)CCN1CCN(S(=O)(=O)/C=C/c2ccccc2)CC1,3.29%,–
CCN1CCN(c2ncc3c(n2)CC(c2ccccc2O)CC3=O)CC1 (centres undefined),-3.34%,–
COc1ccc(OC)c(-c2csc(-c3c(N)c(C(=O)c4ccccc4)n4ccccc34)n2)c1,-0.518%,–
COCCN(Cc1ccco1)C(=O)Cn1ncc2c([nH]c3ccccc32)c1=O,-17.6%,–
COc1ccccc1CNC(=O)c1ccccc1NC(=O)c1nsc2ccccc12,-2.42%,–

SMILES,"activity change, negative = inhibition",Potency
CC(C)Sc1oc(-c2cccs2)nc1S(=O)(=O)c1ccc(Cl)cc1,-4.8%,–
COc1ccccc1Nc1nc(N)nc(CN(C)C2CCCCC2)n1,–,10 µM (active)
Cc1cccc(NC(=O)N2CCC(CN3CCc4ccccc4C3)CC2)c1C,-0.909%,–
O=C(NC1CCCCC1)c1ccc2c(c1)N(Cc1ccc(Cl)cc1)C(=O)c1ccccc1S2=O (centres undefined),-6.93%,–
Cc1ccc(C)c(N2CCN(C(=O)C3CCC(CNS(=O)(=O)c4cccs4)CC3)CC2)c1 (centres undefined),-36.8%,–
CC(C)c1ccc(Cc2nnc(NCCCO)[nH]c2=O)cc1,-1.73%,–
Cc1cc2nn(-c3ccc(Cl)cc3)nc2cc1NC(=O)C(C)C,0.62%,–
COc1ccc(CNc2nc(-c3ccccc3)nn2C(=O)c2ccccc2OC)cc1,-2.25%,–
CC(C)Cn1c(=O)c2ccccc2n2c(CCC(=O)N3CCN(c4cccc(Cl)c4)CC3)nnc12,-0.869%,–
COc1ccccc1C(=O)OCc1cc(=O)n2nc(-c3cccs3)sc2n1,-31.5%,–
COc1cc(C2C(C#N)=C(N)Oc3n[nH]c(-c4ccccn4)c32)cc(OC)c1OC (centres undefined),–,inactive
COc1cccc(C(=O)N(Cc2cccc(Cl)c2)Cc2ccco2)c1,27%,–
CCCn1c(=N)n(CC(O)COc2ccccc2OC)c2ccccc21 (centres undefined),-4.1%,–
CCOc1ccc(NC(=O)c2c(NC(=O)Cc3ccccc3)sc3c2CCC(C)C3)cc1 (centres undefined),-21.1%,–
COc1ccc(OC)c2sc(N3CCN(C(=O)C4COc5ccccc5O4)CC3)nc12 (centres undefined),-3.92%,–
CC1=C(c2ccc(C)c(C)c2)S(=O)(=O)NC1=NCc1ccccc1Cl,-20.8%,–
Cc1ccccc1CSc1nnc(-c2ccccn2)n1N,–,28.2 µM (active)
C=CCO/N=C/C1=C(O)C(C(=O)OC)C(C)(C)CC1=O (centres undefined),–,39.8 µM (active)
Cc1cc(C=O)c(C)n1-c1ccc(NC2CCCCC2)c([N+](=O)[O-])c1,–,10 µM (active)
COC(=O)c1ccccc1NC(=O)c1cc(-c2ccccc2O)no1,-17.4%,–
Cc1cccc(NC(=S)NCCc2ccc(Cl)cc2)c1C,-6.6%,–
Cc1ccc(-c2cc(C(=O)Nc3nn[nH]n3)c3ccccc3n2)c(C)c1,7.22%,–
CSC(=S)N/N=C/c1c[nH]c2ccccc12,–,35.5 µM (active)
Cc1ccc(N(C)C(=O)C2CCN(S(=O)(=O)c3ccc4c(c3)CCCN4C(=O)C3CCC3)CC2)cc1,-3.01%,–
COc1ccc(-c2nc(SCC(=O)N3CCCC3)n[nH]2)cc1,4.84%,–

SMILES,"activity change, negative = inhibition",Potency
COc1ccc(/C=C2\SC(=O)N(CCC(=O)NC3CCS(=O)(=O)C3)C2=O)cc1 (centres undefined),-17.6%,–
CCC(=C/c1sc2ccc3ccccc3c2[n+]1C)/C=C1\Sc2ccc3ccccc3c2N1C,–,50.1 µM (active)
Cc1cccc(COc2ccccc2/C=N/Nc2ccc([N+](=O)[O-])cc2)c1,5.05%,–
Cc1cccc(C(=O)Nc2ccc(-c3nc4ncccc4o3)cc2C)c1,-1.15%,–
O=C(O)C(c1ccccc1)N1C(=O)/C(=C\c2ccc(-c3cccc(Cl)c3)o2)SC1=S (centres undefined),–,22.4 µM (active)
CCCN(C(=O)Cn1cc(S(=O)(=O)N2CCN(c3ccccc3F)CC2)c2ccccc2c1=O)c1cccc(C)c1,-10.3%,–
Cc1ccc2c(=O)c(C(=O)c3ccc(Cl)cc3)cn(CC(=O)NC3CCCCC3)c2n1,8.9% [at 57.1 µM],–
COc1ccc(C2=NC(c3ccncc3)=Nc3ccc(Br)cc3N2)cc1,–,28.2 µM (active)
COC(C(=O)Nc1ccc(C(C)=O)cc1)c1ccccc1 (centres undefined),6.93%,–
COc1ccc(Cl)cc1NC(=O)CN(C)CC(=O)Nc1ccc2c(c1)OCO2,-7.5%,–
CCS(=O)(=O)c1ncc(N(Cc2ccc(F)cc2)Cc2ccco2)c(C(=O)Nc2cc(C)ccc2C)n1,-1.24%,–
CCOC(=O)c1cc(NC(=O)c2ccc(F)cc2)c(=O)n2c1oc1ccccc12,-12%,–
C=C(C)C(=O)Nc1cccc(C2=NOC3(C2)C[C@H](C(N)=O)N(C(=O)C(c2ccccc2)c2ccccc2)C3)c1 (some centres undefined),–,25.1 µM (active)
CCCCc1nn2c(=O)cc(COC(=O)c3ccc(NC(=O)c4ccccc4C)cc3)nc2s1,-9.26%,–
CCC(=O)Nc1ccc2nc(SCC(=O)N3CCc4ccccc43)sc2c1,-26.5%,–
CC1CCN(CC(O)COc2ccc(C(=O)c3ccccc3)cc2)CC1 (centres undefined),9.12%,–
COc1ccc(Cl)cc1NC(=O)c1sc2nc3c(cc2c1N)CN(C)CC3,-14.9%,–
Cc1cc(C)nc(N/N=C/c2ccc([N+](=O)[O-])o2)n1,-25.2%,–
CC(=O)c1ccc(N2CCN(C3C(=O)c4ccccc4N3C(C)=O)CC2)cc1 (centres undefined),-14.1%,–
Cn1c(=O)c(C(=O)O)nn(-c2ccccc2)c1=O,-1.4%,–
Cc1ccc(N2CC(C(=O)Nc3ccc(N(C)C)cc3)CC2=O)cc1Cl (centres undefined),-13%,–
CCCCn1cc(S(=O)(=O)c2ccc(OCC)cc2)c(=O)c2cc(OC)c(OC)cc21,-34.9%,–
COc1ccnc(Oc2ccccc2)c1-c1ncn[nH]1,1.04%,–
CCOc1ccc(CNC(=O)c2ccc3nc(CC)c(CC)nc3c2)cc1OC,-2.35%,–
COc1cc(NC(=O)c2cc(C3CC3)nc3c2c(C)nn3-c2ccccc2)cc(OC)c1,10.3% [at 57.1 µM],–

SMILES,"activity change, negative = inhibition",Potency
Cc1cccc(C(CC(=O)NCC2(c3ccccc3)CCCC2)c2ccccc2)c1O (centres undefined),3.1% [at 57.1 µM],–
CN(C)CCOc1cccc(Br)c1,–,44.7 µM (active)
Clc1cccc(Cl)c1OCCOCCNCc1ccccc1,–,56.2 µM (active)
O=C(c1ccc(S(=O)(=O)N2CCOCC2)cc1)N1CCN(c2ccccc2)CC1,-2.71%,–
COc1cccc(Cn2c(SCc3ccc(C(=O)N4CCCCC4)cc3)nc3ccncc32)c1,-11.2%,–
CSc1ccc(CCNC(=O)c2ccc3c(c2)nc2n3CCOC2)cc1,4.23%,–
CCOc1ccc(Nc2c(S(=O)(=O)c3ccccc3)cnc3ccccc23)cc1,-29.1%,–
O=C(CN1C(=O)C2C3C=CC(C3)C2C1=O)NCCc1ccccc1Cl (centres undefined),4.62%,–
CN(C)c1ccc(N/C=C/C(=O)C(F)(F)F)cc1,–,28.2 µM (active)
Cc1ccc(NC(=O)CSc2nnc3[nH]c(=O)cc(C)n23)cc1Cl,1.62%,–
COCCCn1c(SCC(=O)NC2CCCC2)nnc1-c1ccccc1,4.71%,–
Cc1nn(-c2ccc(F)cc2)c(-n2cccc2)c1C(=O)N1CCN(c2ccccc2)CC1,-11.9%,–
C=CCSc1nnc(N2C(=O)C(O)=C(C(=O)c3ccco3)C2c2ccc(F)cc2)s1 (centres undefined),–,50.1 µM (active)
Cc1ccc(-c2nn3c(=O)cc(CN4CCN(S(=O)(=O)c5ccc(Cl)cc5)CC4)nc3s2)cc1,-2.85%,–
COC(=O)c1ccc(NC(=S)NN2CCOCC2)cc1,-14.3%,–
CC(C)(C)c1cc(C(=O)N/N=C/c2ccc([N+](=O)[O-])s2)n[nH]1,-1.13%,–
COc1ccc(-n2c(SC)nc3sc4c(c3c2=O)CCN(C(C)=O)C4)cc1,4.86%,–
CC(NC(=O)c1cc2c(=O)n3ccccc3nc2n(C(C)C)c1=N)c1ccccc1 (centres undefined),1.9%,–
COc1cc(C(=O)Nc2ccc(-n3c(C)nc4ccccc4c3=O)cc2)cc(OC)c1OC,-14.7%,–
Cc1csc(Nc2ccc(Cl)cc2)[n+]1-c1ccc(Cl)cc1,–,12.6 µM (active)
O=C(Nc1cc(C(F)(F)F)ccc1Cl)c1ccc2c(c1)CCN2S(=O)(=O)c1ccccc1,-1.09%,–
Cc1ccc(Cl)cc1-n1ncc2c(N3CCC(C(N)=O)CC3)ncnc21,-1.64%,–
O=C(CSc1nnc(COc2ccc(Cl)cc2)n1Cc1ccco1)N1CCNC1=O,-2.72%,–
Cc1cc2c(cc3c(SCc4nc(-c5ccccc5)oc4C)nnc(C)n32)o1,-15.2%,–
